# Screening results (PubChem)
# DTT redox prof: compounds producing H2O2 with reducing agent – biochemical, NIH compound library profiling, artefact control for MLSCN library redox annotation, primary screen. 0.03% of 200,000 active. DTT-dependent redox cycling H2O2, phenol red/HRP absorbance; 100% = 100 µM peroxide control, 0% = buffer. activation, % at 10 µM;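 active = activation of at least 50% relative to the plate's high and low controls in the primary single-dose screen; inactive = activation below 50%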;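 note: compound incubated with DTT at 0.8 mM final as the reducing agent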
# SUMO HTRF inh: SUMOylation inhibition | HTRF SUMOylation assay, SAE1/SAE2 + UBC9, in vitro | inhibition, % at 35 µM | 0.36% of 290,000 active; in the data active = inhibition above about 50%, passing the limit was not always enough
# PERK inhibitor: blocks human PERK kinase. Q9NZJ5. CHO PERK-DD fusion, SEAP luminescence translation reporter. inhibition, % at 5.6 µM. 0.17% of 220,000 active;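 active = inhibition above the mean inhibition of all tested compounds plus 3 SD, set separately per screening campaign, cut at about 2.9% in these data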;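 note: PERK kinase domain activated by AP20187 dimerizer at 100 nM; 0% = DMSO with dimerizer and 100% = rapamycin at 8.4 µM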
# p97 ATPase inh: blocks human p97 ATPase activity; P55072; recombinant p97 ATPase, Kinase-Glo ATP luminescence, 3 h; inhibition, % at 8 µM; 0.42% of 220,000 active; AID 1481; in the data active = inhibition above about 15%;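 note: 0% = DMSO vehicle and 100% = wells lacking enzyme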
# Target sequence (P55072 whole entry, looked up): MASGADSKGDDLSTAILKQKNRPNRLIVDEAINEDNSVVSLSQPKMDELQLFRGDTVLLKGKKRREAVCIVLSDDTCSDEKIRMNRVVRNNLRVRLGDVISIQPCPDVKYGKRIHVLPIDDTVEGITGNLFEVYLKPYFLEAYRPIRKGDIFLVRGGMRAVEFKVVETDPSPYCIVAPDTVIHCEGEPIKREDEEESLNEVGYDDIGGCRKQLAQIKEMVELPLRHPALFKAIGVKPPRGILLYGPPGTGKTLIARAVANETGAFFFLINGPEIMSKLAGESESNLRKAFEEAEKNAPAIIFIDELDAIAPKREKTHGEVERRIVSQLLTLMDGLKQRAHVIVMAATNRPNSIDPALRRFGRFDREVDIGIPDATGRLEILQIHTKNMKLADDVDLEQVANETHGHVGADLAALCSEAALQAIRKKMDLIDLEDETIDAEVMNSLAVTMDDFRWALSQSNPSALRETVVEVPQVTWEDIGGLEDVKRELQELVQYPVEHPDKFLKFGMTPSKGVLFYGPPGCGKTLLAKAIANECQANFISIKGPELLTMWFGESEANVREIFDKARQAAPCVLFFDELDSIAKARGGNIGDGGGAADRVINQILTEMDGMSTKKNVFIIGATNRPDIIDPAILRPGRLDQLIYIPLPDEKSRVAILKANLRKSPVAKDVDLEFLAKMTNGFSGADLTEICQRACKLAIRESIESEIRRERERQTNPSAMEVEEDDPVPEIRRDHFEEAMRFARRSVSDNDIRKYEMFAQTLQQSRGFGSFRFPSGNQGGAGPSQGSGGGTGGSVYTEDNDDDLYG
# Active calls of the source: *; ? = inconclusive; / = not tested or not shown. Sampled rows, rich in hits. Any-hit rate of the full collection: about 0.69%.
SMILES,DTT redox prof,SUMO HTRF inh,PERK inhibitor,p97 ATPase inh
O=C(O)c1cccc(-c2ccc(/C=c3/sc4nc5ccccc5n4c3=O)o2)c1,/,84*,0,9
Cc1[nH][nH]c(=O)c1C(c1ccc(-c2ccc(Cl)cc2Cl)o1)c1c(C)[nH][nH]c1=O,0,91*,1,20*
CC(C)C(=O)NNc1ccc(C(F)(F)F)cn1,/,7,3.6*,9
O=C(NNc1ccccc1F)c1ccccc1,/,7,5.0*,3
CCOc1cc(/C=N/N=C(\N)c2nonc2N)cc(Br)c1OCc1cccc2ccccc12,0,56*,0,-6
CCc1ccc(S(=O)(=O)/N=C2/C=C(Sc3ncn[nH]3)C(=O)c3ccccc32)cc1,25,92*,0,12
COc1cccc(CN(C)C(=O)c2cc(COc3ccc(-n4cncn4)cc3)on2)c1,/,-17,/,/
Cn1cc(NC(=O)Nc2ccc(C(F)(F)F)cc2)c(C(F)(F)F)n1,/,-17,3.9*,-10
Cc1c(O)ccc2c(CC(=O)N[C@@H](Cc3ccc(O)cc3)C(=O)O)cc(=O)oc12,/,53*,/,/
N#CCOc1ccc2oc(-c3ccco3)cc(=O)c2c1,0,52*,1,0
COC(=O)c1ccccc1NC(=S)NC(=O)c1ccc(C)cc1,2,14,0,6
O=C(CN1C(=O)CSC1=O)Nc1ccccc1N1CCOCC1,0,8,3.1*,6
COc1ccc(C(=O)N/N=C/C(C)c2ccccc2)cc1OC (stereo not given),-4,-25,1,16*
COc1cc(NC(=O)CSc2nc3c(c(=O)n(C)c(=O)n3C)n2C)cc(OC)c1,/,-7,/,/
Cc1ccc(C)c(NC(=O)C2CC3CCC2C3)c1 (stereo not given),/,0,/,/
CC(=O)c1cccc(NS(=O)(=O)c2ccc(-c3cnc(C4CC4)o3)cc2)c1,/,12,/,/
O=C(/C=C/c1ccco1)NC(=S)Nc1ccc(N2CCCC2)cc1,0,60*,0,9
O=C(N/N=C/c1cn(Cc2cccc(F)c2)c2ccccc12)c1cc(O)cc(O)c1,/,66*,/,/
Cc1onc(-c2c(Cl)cccc2Cl)c1C(=O)O/N=C(\C#N)c1ccccc1,/,13,2,15*
CCOC(=O)c1ccc(-n2c(CN3CCC(O)CC3)nc3ccc([N+](=O)[O-])cc3c2=O)cc1,-2,3,1,2
CC1=CC2=NC(=O)/C(=C\c3cc(C)n(-c4ccccc4F)c3C)C(=N)N2O1,0,19,1,8
O=C(N/N=C/c1c[nH]c2ccccc12)c1cc(-c2ccccc2)n[nH]1,1,-13,0,4
COc1ccc(N(C)S(=O)(=O)c2ccc3c(c2)NC(=O)CC(=O)N3)c(OC)c1,/,4,/,/
Cc1cc(C)c(S(=O)(=O)N2CCCC(C(=O)N3CCOCC3)C2)c(C)c1 (stereo not given),/,0,/,/
Cc1ccc(-c2ccc(/C=N/NC(=O)c3ccccc3O)o2)cc1,/,22,3.1*,11
SMILES,DTT redox prof,SUMO HTRF inh,PERK inhibitor,p97 ATPase inh
COc1ccc(/C=N/NC(=O)c2ccc(C)cc2)cc1CN1CCN(c2ccc(F)cc2)CC1,-4,7,0,3
Cc1nc2nc(C)c(NS(=O)(=O)c3ccc(Cl)cc3)c(=O)n2[nH]1,/,-2,/,/
COc1ccc(C(=O)Nc2nccs2)cc1[N+](=O)[O-],0,-7,0,5
O=c1[nH][nH]c(-c2ccccc2)c1C=Nc1cccc(Cl)c1,2,14,2.9*,5
CCOC(CCc1c(C)nc(NC(C)=O)[nH]c1=O)OCC,/,17,3.1*,4
COC(=O)[C@@H](N)CS,2,6,3.0*,6
CC(=O)Nc1ccc(S(=O)(=O)N2CCN(C)CC2)cc1,0,4,3.1*,4
CCCC(=Nc1ccc(N)cc1)C1=C(O)C(C(=O)OC)C(C)(C)CC1=O (stereo not given),1,37,0,15*
CN(C)c1ccc(NC(=O)CSc2nnc(C3CCCCC3)n2N)cc1,/,1,/,/
CCCc1nnc(NC(=O)CNc2ccc(F)cc2)s1,0,4,3.1*,5
C#CCOCCOCCOCCNc1nc(N2CCN(C(=O)C(Cc3ccc(O)cc3)n3cc(C(N)CC(C)C)nn3)CC2)nc(N2CCN(C(=O)C(Cc3cc4ccccc4[nH]3)n3cc(C(N)C(C)CC)nn3)CC2)n1 (stereo not given),-1,-16,1,14
O=C(OCc1ccc(F)cc1)c1cc(=O)c2ccccc2o1,/,12,/,/
Cc1cc(C(=O)N/N=C/c2ccc(-c3ccc(C)c(Cl)c3)o2)n[nH]1,/,58*,1,-1
NCc1nc(-c2ccc(Cl)cc2)no1,0,-16,0,-1
CC(=O)C1=C(C)OC(N)=C(C#N)C1c1cccc2ccccc12 (stereo not given),/,4,1,15*
C=CCc1cccc2cc(C(=O)Nc3ccccc3C(=O)O)c(=O)oc12,-1,5,2,22*
CC(C(=O)NC(C)(C)C)N1C(=O)c2cccc3cccc(c23)C1=O (stereo not given),-1,7,0,-2
O=C(NN=C1CCN(Cc2ccccc2)CC1)c1cc2ccccc2cc1O,0,87*,1,3
CC(C)(C)c1ccc(NC(=O)N2CCN(c3ccc([N+](=O)[O-])cn3)CC2)cc1,/,-9,0,1
Cc1onc(-c2ccccc2)c1C(=O)N1CCN(c2ncccn2)CC1,2,5,0,-7
N#Cc1ccccc1NC(=O)C1SC(=Nc2ccccc2)C(C(=O)Nc2ccc(Cl)cc2)=C1N (stereo not given),0,-19,0,9
O=C(/C=C/c1ccco1)NC(=S)Nc1ccc(C(=O)O)cc1,/,45,/,/
CC(NCc1cccs1)c1ccccc1 (stereo not given),0,-6,0,4
C/C(O)=C(\C#N)c1nnc2n1CCCCC2,0,-4,2,6
Cc1ccc(NC(=O)CN2C(=O)S/C(=C\c3cccn3-c3cccc(C(=O)O)c3)C2=O)c(C)c1,-4,83*,1,-1
SMILES,DTT redox prof,SUMO HTRF inh,PERK inhibitor,p97 ATPase inh
O=C(Nc1ccccc1-c1nc2ccccc2s1)c1ccco1,-2,?,-1,-8
Cc1oc2c(c(C)cc3oc(=O)c(CC(=O)NCC(=O)NCC(=O)NCC(C)O)c(C)c32)c1C (stereo not given),/,60*,/,/
CC(C)OCCOc1ccc2oc(-c3ccco3)cc(=O)c2c1,/,46,/,/
CC(C)c1ccc(OCc2nnc(SCC(=O)N3CCCCC3)o2)cc1,/,9,/,/
CN(C)c1ccc(/C=C2\C(=O)N(c3ccc([N+](=O)[O-])cc3)N=C2N2CCOCC2)cc1,1,/,0,23*
CCC(NC(=O)Cc1c(C)c2c(cc(C)c3c(C)c(C)oc32)oc1=O)C(=O)O (stereo not given),/,54*,/,/
O=C(c1ccc2c(c1)[nH]c(=S)n1c3ccccc3nc21)N1CCN(c2ncccn2)CC1,2,61*,1,6
